# Assay outcomes: PubChem BioAssay, Broad Institute
# An excerpt weighted towards active compounds, which were near 1.1% of everything screened.
# BioA inh: blocks M. tuberculosis BioA enzyme activity. purified M. tuberculosis BioA enzyme, plate reader. inhibition, % at 9.99 µM. 360,000 tested, 0.096% active; in the data active = inhibition above about 40%; inconclusive = no clear call, values can overlap the other calls
# PrP UTR inh: suppresses PrP 5' UTR mRNA reporter expression | 340,000 tested, 0.35% active | AID 488862 | cell-based PrP 5' UTR mRNA reporter, plate reader | inhibition, % (no concentration beside the values); in the data active = inhibition above about 52%
# FadD28 binding: blocks FadD28 binding to the bisubstrate probe; fluorescence polarization; inhibition, % at 12.5 µM; 360,000 tested, 0.22% active; AID 588549; in the data active = inhibition above about 8.5%, passing the limit was not always enough; inconclusive = no clear call, values can overlap the other calls
# TcdB inh: inhibitors of Clostridioides difficile toxin B glycohydrolase | TcdB glycohydrolase enzymatic assay, plate reader | P18177 | inhibition, % at 9.99 µM | 350,000 tested, 0.24% active; in the data active = inhibition above about 10%
# PfHsp40 yeast: compounds rescuing yeast from Plasmodium falciparum HSP40 toxicity | AID 504582 | 340,000 tested, 0.68% active | growth rescue, % at 12.5 µM | S. cerevisiae expressing PfHsp40, growth rescue, ATP luminescence; in the data active = growth rescue above about 28%, passing the limit was not always enough; inconclusive = no clear call, values can overlap the other calls;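 note: yeast W303a lacking pdr1 and pdr3 grown in galactose medium; growth measured after three days at 30 °C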
# PrP UTR cherry: prion 5' UTR mRNA inhibition, cherry-pick retest | shares compounds with PrP UTR inh | cell-based prion protein 5' UTR reporter, plate reader | inhibition, % at 2.5 µM | 1,100 tested, 48% active | AID 504592; in the data active = inhibition above about 54%; inconclusive = no clear call, values can overlap the other calls
# Numbers stand for hits; i = inactive; ? = inconclusive; nt = no result shown.
SMILES,BioA inh,PrP UTR inh,FadD28 binding,TcdB inh,PfHsp40 yeast,others
O=C(Nc1cc(F)ccc1F)N1C[C@H]2[C@@H](c3ccccc31)[C@H](CO)N2Cc1cccnc1,i,nt,nt,i,nt,
CCc1ccc(S(=O)(=O)N(C(=O)c2ccncc2)c2ccc(OC(=O)c3ccncc3)cc2)cc1,i,i,i,nt,234,
O=C1C(=C2SCCCS2)CC/C1=C\c1ccc(F)cc1,nt,83.7,i,nt,i,PrP UTR cherry=84.1
O=C(O)c1ccc(N/N=C/c2ccc3c(c2)OCO3)cc1,nt,77.2,i,i,i,PrP UTR cherry=64.8
CCOC(=O)c1cc(-c2ccccc2)sc1NC(=O)CC,nt,i,i,nt,i,
O=C(NC(=S)/C(=C1\CCCCCN1)[N+](=O)[O-])c1ccccc1,i,58.8,i,nt,i,
COCC(=O)N1[C@@H](CO)[C@@H]2c3ccccc3N(C(=O)c3cccnc3)C[C@@H]21,i,nt,nt,i,nt,
Cc1ccc(N2C(=O)c3cccc4c(N)ccc(c34)C2=O)c2cccnc12,i,73.8,i,i,i,PrP UTR cherry=85.6
O=[N+]([O-])c1cc2oc3c(c2c(C=NCc2ccncc2)c1O)CCCC3,nt,i,i,nt,48,
COc1ccc(/C=N\NC(=O)C2C(=O)NCC2c2ccccc2)cc1O (centres undefined),i,71,i,nt,i,PrP UTR cherry=i
Clc1ccc(CSc2ncn(-c3ccccc3)n2)cc1,i,i,i,nt,i,
CCCNC(=O)N1[C@@H]2c3ccc(-c4ccc(F)cc4)c(=O)n3C[C@@H]2[C@@H](CO)[C@@H]1C(=O)N1CCCCC1,i,nt,nt,i,nt,
COc1ccc(OC)c(-c2nc(C(=O)NCCCN3CCOCC3)cc3c2[nH]c2ccccc23)c1,i,54,i,i,i,PrP UTR cherry=i
c1ccc2nc(-c3ccc(N4CCOCC4)cc3)ccc2c1,nt,74.6,i,nt,i,PrP UTR cherry=66.6
C[C@@H]1CN([C@H](C)CO)C(=O)Cc2cc(NC(=O)NC3CCCCC3)ccc2O[C@H]1CN(C)C(=O)Nc1cccc2ccccc12,i,nt,nt,i,nt,
Cc1ccc(Sc2cc(C)nc(-c3ccccn3)n2)cc1,i,i,i,i,145.4,
O=C(C[C@@H]1C[C@@H]2c3cc(NC(=O)Nc4ccc(C(F)(F)F)cc4)ccc3O[C@@H]2[C@@H](CO)O1)NCc1ccccn1,i,nt,nt,i,nt,
O=C(Oc1ccc(N(C(=O)c2ccncc2)S(=O)(=O)c2ccc(F)cc2)cc1)c1ccncc1,i,i,i,i,i,
CC(C)C(NC(=O)C(C(C)C)N(C)C)C(=O)N(C)C(C(=O)N1CCCC1C(=O)N1CCCC1C(=O)NCc1ccccc1)C(C)C (centres undefined),nt,62,i,i,i,PrP UTR cherry=89
COc1cccc(-c2ccc3c(c2)[C@H]2[C@H](CCN2C(=O)C2CCCCC2)[C@@H](CO)N3)c1,nt,nt,nt,i,nt,
Cc1ccc(C(=O)NCCc2ccccc2)cc1,i,59.0,i,nt,i,PrP UTR cherry=63.8
CC(=O)C[C@H](O)CC(=O)[C@H]1OC(=O)[C@H](C)CCCCc2ccccc21,i,66.4,i,i,i,PrP UTR cherry=i
COc1ccccc1C1CCN(C(=O)c2ccccc2)CC1,i,i,i,i,i,
COc1ccccc1OCC(=O)OC/C(O)=C(\C#N)c1nc2ccccc2[nH]1,i,i,i,i,i,
CC12CCC3C(CCC4(O)CC(O)CCC34C=NO)C1(O)CCC2C1=COC(=O)C1 (centres undefined),nt,88.7,i,i,i,PrP UTR cherry=85.3
SMILES,BioA inh,PrP UTR inh,FadD28 binding,TcdB inh,PfHsp40 yeast,others
COc1ccc(C(=O)NC(=S)NNC(=O)c2cccc(C)c2)cc1,nt,nt,nt,i,nt,
CCN(C[C@H]1N[C@@](C)(C(=O)OC)[C@H]2C(=O)N(C)C(=O)[C@@H]12)C(=O)c1ccc(C(C)(C)C)cc1,i,58,i,i,i,PrP UTR cherry=i
COC(=O)C[C@H]1C[C@@H]2c3cc(NC(=O)c4ccc5c(c4)OCO5)ccc3O[C@@H]2[C@H](CO)O1,i,nt,nt,i,nt,
CO[C@@H]1CN(C)C(=O)c2ccc(NS(C)(=O)=O)cc2OC[C@H](C)N(Cc2cncnc2)C[C@H]1C,i,nt,nt,i,nt,
O=C(NNC(=S)NC(=O)c1ccccc1Cl)c1cccc([N+](=O)[O-])c1,i,i,nt,i,?,
Cc1cc(C)c2c(N)c(C(=O)Nc3ncc(C)s3)sc2n1,i,89.2,i,nt,i,PrP UTR cherry=83.6
COc1cccc(-c2ccc(C3[C@H]4CNC[C@@H]3N4C(=O)Nc3ccccc3OC)cc2)c1 (some centres undefined),nt,nt,nt,i,nt,
O=C(Nc1c(Cl)cc2c(c1Cl)Cc1cc([N+](=O)[O-])ccc1-2)C(Cl)Cl,nt,82,i,i,i,PrP UTR cherry=i
N#CC(C#N)=C(N)/C(C#N)=C/c1cc(O)c(O)c(O)c1,i,i,13,i,i,
COc1ccc(-n2ncc3c(SCC(=O)N4CCN(c5ccccc5OC)CC4)ncnc32)cc1,nt,64,i,nt,i,PrP UTR cherry=i
O=S(=O)(c1ccccc1)c1cc(O)ccc1O,i,i,i,i,i,
Cc1cc(S(N)(=O)=O)ccc1N=Cc1c(O)n(-c2ccccc2)c(=O)[nH]c1=O,nt,i,i,i,i,
COc1cccc(/C=N/Nc2ccc(C(=O)O)cc2)c1O,nt,88.1,i,i,i,PrP UTR cherry=89.7
COc1ccc(-c2cc3cc4c(cc3cn2)OCO4)cc1,i,i,i,i,i,
C[C@@H]1CN([C@@H](C)CO)C(=O)c2cc(-c3ccccc3)cnc2O[C@@H]1CN(C)Cc1cccnc1,i,nt,nt,i,nt,
COc1ccccc1NC(=O)N(C)C[C@H]1OCc2ccccc2-c2ccccc2C(=O)N([C@@H](C)CO)C[C@@H]1C,i,nt,nt,i,nt,
O=[N+]([O-])c1cccc(C=NNc2ccc3ccccc3n2)c1O,nt,55.9,i,i,240.9,PrP UTR cherry=i
Cc1ccc(S(=O)(=O)N[C@H]2CC[C@H](CCNC(=O)C3CCCCC3)O[C@H]2CO)cc1,i,nt,nt,i,nt,
CCCNC(=O)Cn1nc(C(F)(F)F)cc1C,i,58.0,i,i,i,PrP UTR cherry=i
CCCCNS(=O)(=O)c1ccc(NC(=O)Cc2ccc(OC)cc2)cc1,nt,69.3,i,i,i,PrP UTR cherry=i
O=C(CCCc1ccccc1)c1ccc2c(c1)OCCO2,i,82.5,i,i,i,PrP UTR cherry=88.8
Cc1ccc(/C([O-])=C(/C(=S)NCc2ccc3c(c2)OCO3)[n+]2ccc(N(C)C)cc2)c(C)c1,nt,66.5,i,i,i,PrP UTR cherry=i
CC[C@]12c3[nH]c4cc(CCC(=O)N(C)C)ccc4c3CCN1C(=O)[C@@H](CC(=O)NCCc1ccccn1)C[C@@H]2C(=O)N1CCN(C(=O)c2ccco2)CC1,i,i,i,i,i,
COc1ccc(C(C)=O)cc1CSc1nc2cc(Cl)ccc2o1,i,57.2,i,nt,i,PrP UTR cherry=i
COc1ccc(/C(N)=N/OC(=O)c2ccc3ccccc3c2)cc1OC,i,nt,i,i,nt,
C[C@H]1CN([C@@H](C)CO)C(=O)c2cc(NS(=O)(=O)c3ccc(F)cc3)ccc2O[C@H]1CN(C)C(=O)Nc1ccc2c(c1)OCO2,i,nt,nt,i,nt,
CC(C)NC(=O)Nc1ccc2c(c1)C(=O)N([C@@H](C)CO)C[C@H](C)[C@H](CN(C)Cc1ccc3c(c1)OCO3)OCCCC[C@@H](C)O2,i,nt,nt,nt,nt,
CCCNC(=O)N(C)C[C@@H]1Oc2ncc(C#CC3CC3)cc2C(=O)N([C@@H](C)CO)C[C@H]1C,i,nt,nt,i,nt,
